G9a inh: blocks human histone lysine methyltransferase G9a | Potency, µM (titrated, usually from 102 µM), hits mostly inhibitors | G9a H3K9 monomethylation, AlphaScreen, 2 h | AID 504332 | 350,000 tested, 8.8% active; further: nearly all actives have a fitted effect of over 75% in size
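AlphaScreen detection with an anti-monomethyl H3K9 antibody quantified product after a 2 h room-temperature reaction containing 500 nM biotinylated H3K9 peptide, 20 µM SAM and 20 nM enzyme, which had been preincubated 15 min with compound.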
L3MBTL1 inh: blocks human L3MBTL1; Q9Y468; AlphaScreen L3MBTL1–H3K9me1 peptide binding; Potency, µM (highest dose often 57.1 µM), hits mostly inhibitors; 230,000 tested, 0.66% active; AID 485360; further: nearly all actives have a fitted effect of over 60% in size
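L3MBTL1 50 nM + b-AHA-H3(1-15)K9me1 75 nM, 30 min RT; compound added, 30 min RT; streptavidin donor/Ni-chelate acceptor beads 10 ug/mL each final, 30 min RT dark; AlphaScreen read.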
Sfp inh: Sfp phosphopantetheinyl transferase inhibition. Biochemical Sfp PPTase activity, qHTS. 310,000 tested, 3.5% active. Q9F4F7. Potency, µM, actives largely listed as inhibitors;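 further: the enzyme is Sfp with the accession as filed and its product quenches rhodamine fluorescence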
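Buffer: 50 mM Hepes-Na pH 7.6, 10 mM MgCl2, 0.01% Nonidet P-40, 0.01% BSA. Enzyme 15 nM, pre-exposed to compound 15 min; substrates then added and fluorescence change tracked over 30 min.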
BAZ2B block: blocks human BAZ2B. Potency, µM (top dose mostly 114 µM), usual class: inhibitors. 360,000 tested, 4.4% active. AlphaScreen BAZ2B-H3K14Ac peptide displacement. AID 504333. Q9UIF8; further: nearly all actives have a fitted effect of over 60% in size
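AlphaScreen luminescence quantifies BAZ2B engagement of H3K14Ac peptide; the protein and biotinylated peptide are both at 50 nM final, buffer PBS pH 7.4 with 0.01% Tween-20, all steps at room temperature.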
HP1b chromo inh: HP1-beta chromodomain-methylated histone interaction inhibition; AlphaScreen HP1-beta / biotin-H3K9me3 peptide binding; Potency, µM (titrated, usually from 114 µM), most hits filed as inhibitors; 390,000 tested, 0.56% active; P83916; further: nearly all actives have a fitted effect of over 70% in size
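AlphaScreen: HP1-beta (50 nM) preformed 30 min with biotin-H3(1-18)K9me3 peptide (50 nM) in PBS pH 7.4, 0.01% Tween-20. Compound added for 30 min at RT, then streptavidin donor/nickel chelate acceptor beads (10 ug/mL) for 30 min.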
JMJD2A Tudor: JMJD2A Tudor domain (human) inhibition. 390,000 tested, 4.4% active. O75164. Potency, µM (top dose mostly 114 µM), hits mostly inhibitors. AID 504339. AlphaScreen JMJD2A-Tudor / H3K4me3 peptide binding; further: nearly all actives have a fitted effect of over 50% in size
Of the large screens only hits and unclear results are named; the others gave an inactive call. This is a sample that favours compounds with a hit; in the whole collection about 12% have one here. The call rests on the fitted dose curve; in most records, active means well fitted curve in the direction sought with a large enough effect; inconclusive means small, poorly fitted or top-dose-only effect, or another doubt; inactive means no such curve, though single readings can be large; an effect the other way counts as inactive or inconclusive.

CC1CCCCC1NC(=O)c1c(O)nc2ccccn2c1=O (stereo not drawn)	JMJD2A Tudor inconclusive (no result: Sfp inh)
CCOC(=O)c1cnc2ccccc2c1NCc1ccco1	Sfp inh 45µM
COC(=O)c1c(-c2ccc(S(C)(=O)=O)cc2)sc2ccc(OC)cc12	JMJD2A Tudor 44.7µM (no result: G9a inh, Sfp inh, BAZ2B block)
COC(=O)c1ccc(C2C(C#N)=C(C)NC3=C2C(=O)CC(C)(C)C3)cc1 (stereo not drawn)	none
COc1cccc(CC(=O)OCC(=O)c2cc(OC)c(OC)c(OC)c2)c1	none (no result: G9a inh, Sfp inh, BAZ2B block)
CN(c1nccc(=O)[nH]1)C1CCN(c2nc3ccccc3n2Cc2ccc(F)cc2)CC1	none (no result: L3MBTL1 inh, BAZ2B block, HP1b chromo inh, JMJD2A Tudor)
Cc1nc(NC(=O)c2csc3ccccc23)sc1C	G9a inh 45µM
CCOc1ccc(-c2nnc(SCC(=O)Nc3ccc4c(c3)c3ccccc3n4CC)n2N)cc1	G9a inh inconclusive, Sfp inh inconclusive, BAZ2B block 70.8µM, JMJD2A Tudor inconclusive
Cc1noc(C)c1C(=O)N1CCC2(CC1)CCN(c1ncccn1)CC2	none (no result: L3MBTL1 inh, BAZ2B block, HP1b chromo inh, JMJD2A Tudor)
Cc1sc2ncn(-n3c(C)ccc3C)c(=O)c2c1C	none
COc1ccc(NS(=O)(=O)c2cccc(C(=O)N3CCN(Cc4cc(OC)ccc4OC)CC3)c2)cc1	G9a inh inconclusive (no result: L3MBTL1 inh)
CCn1c(O)c(/C=C/C=C/C=Nc2ccccc2)sc1=S	G9a inh 14µM, Sfp inh inconclusive, BAZ2B block inconclusive, HP1b chromo inh inconclusive, JMJD2A Tudor inconclusive
O=[N+]([O-])c1ccc(CN2CCCCCC2)cc1	G9a inh inconclusive
CCO/C=C1/C(=O)N(C)C(=O)c2cc(OC)ccc21	G9a inh 3.55µM (no result: L3MBTL1 inh)
Brc1ccc(C2=CSC3=NCCN23)cc1	G9a inh inconclusive
CCC1CCCCN1C(=O)COC(=O)CSc1ccc(C(N)=O)cc1[N+](=O)[O-] (stereo not drawn)	none (no result: Sfp inh)
COc1cc(O)oc1C=Nc1ccc(Oc2ccccc2)cc1	G9a inh 45µM, BAZ2B block inconclusive, JMJD2A Tudor inconclusive
O=C(CCN1C(=O)c2ccccc2C1=O)CN1CCOCC1	G9a inh 50.1µM
COc1ccc(NCC(O)COc2ccc(C(C)(C)C)cc2)cc1 (stereo not drawn)	G9a inh inconclusive, BAZ2B block inconclusive, HP1b chromo inh inconclusive, JMJD2A Tudor inconclusive
CCN1CCN(c2ncnc3c2sc(=S)n3-c2ccccc2)CC1	G9a inh 50.1µM
COc1cccc(/C=C2\C(=O)N(c3cccc(C)c3)C(=O)c3ccccc32)c1	G9a inh 18µM, BAZ2B block inconclusive
Cc1ccc(NC(=O)CN2CCCN(S(=O)(=O)c3ccc(Br)s3)CC2)cc1	G9a inh 50.1µM (no result: L3MBTL1 inh)
COc1ccc2oc(=O)c(C(=O)Nc3cccc(C(=O)O)c3)cc2c1	none (no result: L3MBTL1 inh, Sfp inh)
CNC(=S)NNC(=O)c1cccn(Cc2ccc(Cl)cc2Cl)c1=O	G9a inh inconclusive (no result: HP1b chromo inh, JMJD2A Tudor)
O=C(O)c1cc(O)c2c(c1)[C@@H]([C@H]1c3cc(C(=O)O)cc(O)c3C(=O)c3c(O[C@@H]4O[C@H](CO)[C@@H](O)[C@H](O)[C@H]4O)cccc31)c1cccc(OC3O[C@H](CO)[C@@H](O)[C@H](O)[C@H]3O)c1C2=O (stereo partly drawn)	G9a inh 1.3µM, L3MBTL1 inh 0.16µM, BAZ2B block 0.79µM, JMJD2A Tudor 0.32µM (no result: Sfp inh)
COCCCN1C(=O)C(=O)/C(=C(/O)c2ccc(C)cc2)C1c1ccccc1 (stereo not drawn)	G9a inh 50µM, JMJD2A Tudor inconclusive
CC(C)(C)c1ccc(C(=O)N/N=C/c2ccc(OCCCF)cc2)cc1	none
COc1ccccc1-c1nc2n(n1)C(c1ccccc1Cl)C(C(=O)Nc1cccnc1)=C(C)N2 (stereo not drawn)	none (no result: L3MBTL1 inh, Sfp inh)
CN(C)c1ccc(C(CNC(=O)c2ccccc2F)N2CCc3ccccc32)cc1 (stereo not drawn)	G9a inh inconclusive, BAZ2B block 16µM, HP1b chromo inh inconclusive, JMJD2A Tudor 10µM (no result: L3MBTL1 inh, Sfp inh)
C#CCOCCOCCOCCNc1nc(N2CCN(C(=O)Cn3cc(CC(C)O)nn3)CC2)nc(N2CCN(C(=O)[C@H]([C@@H](C)CC)n3cc(CCCN=C(N)N)nn3)CC2)n1 (stereo partly drawn)	G9a inh 50µM, BAZ2B block inconclusive
Cc1ccc(S(=O)(=O)N(C)C)cc1NC(=O)CN1C(=O)NC2(CCCCCCC2)C1=O	none (no result: G9a inh, L3MBTL1 inh)

Source: PubChem BioAssay
